LmPK inh: qHTS Assay for Inhibitors of Leishmania Mexicana Pyruvate Kinase (LmPK); 290,000 compounds, 0.37% hits; Q27686; Potency, µM (highest dose often 57.5 µM), inactives show at the highest dose activity change, negative = inhibition, usual class: inhibitors; purified LmPK, Kinase-Glo ATP luminescence, 1 h; further: potency means the concentration at half of the fitted maximal effect; on the % scale 0 is the no-effect control and ±100 the full control effect
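ATP generated from ADP (0.1 mM) and PEP (0.5 mM) by 0.1 nM LmPK over 1 h at room temperature (pH 7.2 imidazole buffer) was detected by coupled luciferase luminescence. Values were normalized to uninhibited and no-enzyme wells.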
Shiga toxin inh: A qHTS for Small Molecule Inhibitors of Shiga Toxin; 290,000 compounds, 9.2% hits; Vero cells, Shiga toxin protein synthesis inhibition reporter; AID 2315, 2010; inhibition, % at 38.7 µM; in the data active means inhibition mostly above about 28%, no sharp cut-off; inactive means mostly below about 43%; further: 0% is about no effect
Sm TGR inh: qHTS Assay for the Inhibitors of Schistosoma Mansoni Peroxiredoxins; Schistosoma mansoni thioredoxin glutathione reductase (TGR), Q962Y6; purified TGR, DTNB reduction, TNB absorbance 405 nm; Potency, µM (titrated, usually from 114 µM), for inactives: top-dose activity change, negative = inhibition, hits mostly inhibitors; 360,000 compounds, 3% hits; AID 485364, 2010; further: potency means the concentration at half of the fitted maximal effect; on the % scale 0 is the no-effect control and ±100 the full control effect; nearly all actives have a fitted effect of over 60% in size
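TGR 20 nM + NADPH 100 uM (dispensed conc.), cpd preinc 15 min RT; start with NADPH (500 uM addition) then DTNB (15 mM addition). Kinetic TNB absorbance, 405 nm filter. Four-parameter Hill fit across titration.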
Giardia FBPA inh: qHTS Assay for Inhibitors of Fructose-1,6-bisphosphate Aldolase from Giardia Lamblia. AID 2451, 2010. Potency, µM (top dose mostly 59.6 µM), without a hit: at the highest dose activity, negative = inhibition, most hits filed as inhibitors. purified Giardia FBPA. A8B2U2. 290,000 compounds, 0.71% hits; further: potency means the concentration at half of the fitted maximal effect; on the % scale 0 is the no-effect control and ±100 the full control effect; nearly all actives have a fitted effect of over 55% in size
Target sequence (A8B2U2 whole entry, looked up): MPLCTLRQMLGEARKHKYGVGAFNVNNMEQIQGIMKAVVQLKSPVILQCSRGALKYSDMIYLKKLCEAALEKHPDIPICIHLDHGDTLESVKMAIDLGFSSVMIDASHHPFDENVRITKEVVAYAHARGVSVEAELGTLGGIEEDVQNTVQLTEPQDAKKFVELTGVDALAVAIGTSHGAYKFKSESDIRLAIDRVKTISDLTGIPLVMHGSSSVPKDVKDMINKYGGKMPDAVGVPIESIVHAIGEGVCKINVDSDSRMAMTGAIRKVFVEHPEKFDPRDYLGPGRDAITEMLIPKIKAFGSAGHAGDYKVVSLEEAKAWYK
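Giardia FBPA (40 nM reagent) was preincubated 10 min at RT with compound (up to 57.5 uM final), then substrate plus GAPDH/TPI/NAD/arsenate coupling system with diaphorase/resazurin was added; resorufin fluorescence (525/598 nm) was read after 20 min.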
Tb PYK inh: qHTS of Trypanosoma Brucei Inhibitors | AID 624173, 2012 | 410,000 compounds, 0.12% hits | TbPYK enzyme, Kinase-Glo Plus ATP luminescence, 45 min | pyruvate kinase (Trypanosoma brucei), Q57TT1 | Potency, µM (highest dose often 76.8 µM), inactives show at the highest dose activity, negative = inhibition, usual class: inhibitors; further: potency means the concentration at half of the fitted maximal effect; on the % scale 0 is the no-effect control and ±100 the full control effect; nearly all actives have a fitted effect of over 50% in size
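TbPYK + substrate in 50 mM TEA pH 7.2, 100 mM KCl, 10 mM MgCl2, 0.05% BSA, 0.01% Tween-20; cpd pinned; ADP 130 uM final; 45 min RT; Kinase-Glo Plus 10 min; luminescence endpoint.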
CHX counter: Cycloheximide Counterscreen for Small Molecule Inhibitors of Shiga Toxin; max response, %; 300,000 compounds, 12% hits; cell reporter, cycloheximide protein synthesis inhibition counterscreen; AID 2314, 2010; in the data active means max response mostly above about 13%, no sharp cut-off; inactive means mostly below about 14%; further: read at 38.3 µM for the half of the compounds with a filed dose; 0% is about no effect
* marks the source's active call; other numbers are inactive results; i = inactive; ? = inconclusive; . = no result given; [ ] = remark or other dose. The sample as a whole holds a higher share of hits than the screen did. Unless noted, the call rests on the fitted dose curve; in most records, active means well fitted curve in the direction sought with a large enough effect; inconclusive means small, poorly fitted or top-dose-only effect, or another doubt; inactive means no such curve, though single readings can be large; an effect the other way counts as inactive or inconclusive.

SMILES | LmPK inh | Shiga toxin inh | Sm TGR inh | Giardia FBPA inh | Tb PYK inh | CHX counter
O=C(c1ccc2nc(Cc3ccccc3F)oc2c1)N1CC[C@H](O)C1 | 1% | 39* | 0% | 7% | -5% | 30*
O=C(COc1ccccc1)Nc1cccc(-c2nc3cc4ccccc4cc3[nH]2)c1 | -12% | 79* | 11% | -10% | -4% | 70*
Cc1ccc(-c2cc(=O)c3cc(Cl)ccc3[nH]2)cc1 | -4% | 39* | -7% | 0%[89.2 µM] | . | 26*
O=C(Cn1cnc2onc(-c3ccc(F)cc3)c2c1=O)N1CCN(c2ccc(F)cc2)CC1 | . | . | 8% | . | -1% | .
O=C(C[n+]1cccc(Br)c1)c1ccc(-c2ccccc2)cc1 | 0% | 34 | -17% | -8% | -1% | 22*
O=[N+]([O-])c1ccccc1OCCCN1CCOCC1 | -3% | 22 | 8% | 1% | -3% | 9.3*
COC(=O)c1cccnc1-n1c(=O)c2cccnc2n(CC(=O)Nc2cccc(C)c2)c1=O | . | . | 8% | . | 3% | .
O=C(Nc1ccc2c(c1)N(C1CCCC1)C(=O)c1ccccc1S2)c1cccc(F)c1 | . | . | 9% | . | 3% | .
Cc1ccc2nc(C)cc(C(=O)OCC(=O)Nc3cccnc3Cl)c2c1 | -18% | 1 | 1% | 3% | 4% | -5
C/C(=N\NC(=O)c1cccnc1)c1cc2ccccc2o1 | -7% | 21 | -6% | -6% | 0% | 10
N#CC1=C2SCN(C3CCCCC3)CN2C(=O)CC1c1ccc(Br)cc1 (stereo not drawn) | . | . | 10µM* | . | ? | .
Cn1c(=Nc2ccccc2)sc2ccccc21 | 8% | 82 | 3% | 1% | -10% | 36*
O=C(Nc1cccc(S(=O)(=O)NC2=NCCCCC2)c1)c1cc(-c2ccccc2)nc2ccccc12 | 2% | -9 | 1% | -2% | 0% | -3
Cn1nnnc1SCC(=O)Nc1ccc(Oc2ccccc2)cc1 | -3% | 22 | -1% | -1% | -1% | 8.9*
CC(C)(C)OC(=O)N1CCC(c2c(C(=O)Nc3ccc4c(c3)OCCO4)cnn2-c2ccc(F)cc2F)CC1 | . | . | -2% | . | -5%[15.4 µM] | .
O=c1c2ccccc2ncn1CCCOc1ccccc1[N+](=O)[O-] | -5% | 82* | 6% | -2% | 4% | 26*
CC(C)c1c(O)ccc2c1CCC1[C@@](C)(C=O)CCC[C@@]21C (stereo partly drawn) | . | . | . | -16% | . | .
CC(C)CNC(=O)c1cccc(NC(=O)Cc2ccc(Cl)cc2)c1 | 7% | -7 | -6% | 9% | 2% | 1
Cc1onc(-c2ccccc2)c1-c1n[nH]c(=S)n1-c1ccccc1Cl | 18µM* | -15 | -1% | -8% | ? | -6
N#CCSc1nnc(COc2ccc3ccccc3c2)o1 | 0% | 93* | -2% | 1% | -2% | 67*
CC(=O)NCc1cn2c(C)csc2n1 | 1% | -3 | 4% | -10% | 2% | -1
CCCNC(=O)c1ccc2nc(CCc3ccccc3)oc2c1 | . | . | 8% | . | 3% | .
CCOc1ccccc1NC(=O)CN(C)S(=O)(=O)c1ccc2nc(C)sc2c1 | . | . | -4% | . | 0% | .
COc1ccc(O[C@H]2C=C[C@@H](c3ccccc3)O[C@H]2COC(=O)CC/C(C)=N\O[C@@H](C)c2cc(-c3c(C)cc(C)cc3C)no2)cc1 | . | . | . | 1%[12.9 µM] | . | .
CCN(CC)CCCNC(=O)c1ccc2c(c1)N(Cc1c(F)cccc1Cl)C(=O)c1ccccc1S2 | . | . | -3% | . | 6% | .
CCCN(C(=O)Cn1nc(Cc2cccnc2)c2ccccc2c1=O)c1ccc(C(C)C)cc1 | . | . | -11% | . | 5% | .
Cc1cc(C(=O)Nc2ccccn2)no1 | -22% | 44* | -9% | 5% | -7% | 23*
Cc1cc(C)c2c(=O)cc(C(=O)Nc3ccccc3Cl)oc2c1 | . | . | 8% | . | -5% | .
COc1cccc(NC(=O)CCN2C(=O)c3ccccc3S2(=O)=O)c1 | -6% | 33 | 3% | 2% | 4% | 14*

From PubChem
